Test results taken from publication PMC5540273 (PLoS ONE, 2017).

What was measured:
Conditions in all cases: concentration: 1 μM, replicates: in singlicate; n = 1
[1] = system: T1, RSK1(Kin.Dom.2-C-terminal)
T1 construct: gene RPS6KA1

[2] = system: T2, RSK2(Kin.Dom.1-N-terminal)
T2 construct: gene RPS6KA3

[3] = system: T3, RSK2(Kin.Dom.2-C-terminal)
T3 construct: gene RPS6KA3

[4] = system: T4, RSK3(Kin.Dom.1-N-terminal)
T4 construct: gene RPS6KA2

[5] = system: T5, RSK3(Kin.Dom.2-C-terminal)
T5 construct: gene RPS6KA2

[6] = system: T6, RSK4(Kin.Dom.1-N-terminal)
T6 construct: gene RPS6KA6

[7] = system: T7, RSK4(Kin.Dom.2-C-terminal)
T7 construct: gene RPS6KA6

S6K1 = system: S6K1
SBK1 = system: SBK1
SGK2 = system: SGK2
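Note: KINOMEscan kinase panel screen.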

Structure (SMILES)	%Inh [1]	%Inh [2]	%Inh [3]	%Inh [4]	%Inh [5]	%Inh [6]	%Inh [7]	%Inh (S6K1)	%Inh (SBK1)	%Inh (SGK2)
Cc1ccc(NC(=O)c2ccc(Cl)cc2)cc1-c1ccc(C(=O)Nc2ccncc2)cc1 [GSK1398467]	0%	4%	2%	8%	22%	0%	10%	7%	0%	0%
Cc1ccccc1-c1cc(-c2c[nH]nc2-c2ccccn2)ccn1 [GW680061]	14%	10%	15%	2%	0%	0%	22%	2%	0%	0%
Cn1cnc2c(N)ncnc21 [SKF-97623]	100%	0%	0%	0%	8%	0%	2%	0%	0%	0%
COC(=O)c1cccc(NC(=O)NC2CCN(c3ccnc(Nc4ccc(OC)cc4)n3)C2)c1 (stereo not shown) [GSK1379746]	0%	0%	0%	0%	0%	0%	0%	14%	0%	0%
COC(=O)c1cccc(NC(=O)NC2CCN(c3ccnc(Nc4ccc(F)cc4)n3)C2)c1 (stereo not shown) [GSK1379725]	0%	5%	0%	3%	0%	0%	0%	0%	17%	0%
CN1c2ccc(-c3ccc(C(N)=O)cc3)cc2-c2[nH]ncc2S1(=O)=O	47%	17%	35%	0%	41%	0%	38%	0%	0%	8%
CC(C)c1cc(-c2ccc3c(N)n[nH]c3c2)nc(N)n1 [GSK2250882]	0%	18%	0%	0%	5%	0%	17%	0%	16%	0%
Fc1ccc(-c2nn3cccc(F)c3c2-c2ccncc2)cc1 [GW475620]	24%	9%	33%	7%	0%	16%	78%	5%	12%	11%
Cc1ccc(-c2nc(Nc3ccncc3)c3ccccc3n2)s1 [GSK189015]	18%	7%	21%	3%	12%	0%	28%	0%	4%	4%
Cc1ccccc1Cn1ccn2c(=O)cc(N3CCOCC3)nc12 [GSK2269905]	0%	9%	20%	11%	0%	0%	17%	0%	4%	0%
CNc1cc(-c2ccc3c(N)n[nH]c3c2)nc(N)n1 [GSK2224810]	26%	14%	0%	1%	0%	37%	37%	0%	7%	0%
COc1ccc(-c2coc3ccc(-c4nnc(C)o4)cc23)cc1	4%	0%	0%	0%	8%	22%	15%	0%	0%	0%
CS(=O)(=O)CCNCc1nc(-c2ccc3ncnc(Nc4ccc(OCc5ccccc5)c(Cl)c4)c3c2)cs1.Cl [GW582764]	0%	15%	2%	9%	0%	0%	8%	6%	23%	0%
Cn1cncc1-c1cc2c(Nc3ccc(OCc4ccccc4)cc3)ncnc2cn1 [GW281179]	0%	0%	0%	3%	0%	0%	9%	3%	36%	10%
NS(=O)(=O)c1cccc(N/C=C2\C(=O)Nc3ccc(S(=O)(=O)Cc4c(Cl)cccc4Cl)cc32)c1 [GSK398099]	100%	6%	0%	10%	0%	0%	2%	0%	21%	8%
COc1ccc(CSc2nnc(-c3ccc4c(c3)CCO4)o2)cc1	0%	0%	3%	0%	5%	0%	17%	0%	0%	0%
Cc1cnc(N)c(/C=C/c2cncc(C(=O)NCCc3ccc(Cl)cc3Cl)c2)c1.Cl [GSK190937]	0%	0%	2%	0%	0%	0%	20%	0%	19%	0%

Structure (SMILES)	%Inh [1]	%Inh [2]	%Inh [3]	%Inh [4]	%Inh [5]	%Inh [6]	%Inh [7]	%Inh (S6K1)	%Inh (SBK1)	%Inh (SGK2)
CC(C)c1ccc(O)cc1Nc1ccnc2ccc(C(F)(F)F)cc12 [GW482059]	0%	0%	10%	0%	7%	0%	0%	0%	5%	0%
Cn1cncc1C(=O)NC1CCN(c2ccnc(Nc3ccc(F)cc3)n2)C1 (stereo not shown) [GSK1379717]	12%	5%	0%	0%	12%	0%	15%	7%	16%	7%
COc1ccc2cc(-c3nc(-c4ccccc4C(C)C)[nH]c3-c3ccncc3)ccc2c1 [SB-660566]	0%	3%	18%	19%	0%	25%	11%	8%	2%	0%
O=C(Nc1n[nH]c2nc(-c3cccs3)c(Br)cc12)C1CCCC1 [SB-743341]	0%	15%	0%	0%	0%	26%	0%	2%	0%	0%
Nc1nccc(-c2c(-c3ccc(F)cc3)ncn2C2CCN(Cc3ccccc3)CC2)n1 [SB-219980]	41%	41%	0%	4%	5%	30%	63%	6%	35%	0%
CNCc1ccc2nc(NC(=O)c3ccc(C(C)(C)C)cc3)cn2c1	8%	32%	37%	1%	0%	27%	7%	17%	27%	12%
Cc1cccc2c(-c3ccncn3)c(-c3ccc(F)cc3)nn12 [GW515532]	50%	9%	8%	6%	19%	0%	87%	1%	9%	14%
COc1nccc(-c2c(-c3ccc(F)cc3)ncn2CCCN2CCOCC2)n1 [SB-282852]	11%	27%	17%	0%	38%	0%	36%	29%	0%	36%
COc1cccc(CNC(=O)NC2CCN(c3ccnc(Nc4ccc(F)cc4)n3)C2)c1 (stereo not shown) [GSK1379723]	0%	9%	28%	0%	0%	0%	6%	0%	22%	8%
COc1ccc(Nc2nccc(N3CCC(NC(=O)C(C)c4ccc(Cl)cc4)CC3)n2)cc1 (stereo not shown) [GSK1379812]	0%	21%	99.4%	5%	3%	0%	0%	0%	6%	0%
O=C1NC(=O)C(c2ccc(Cl)cc2)=C1Nc1ccc(O)cc1 [SB-340867]	0%	13%	0%	0%	0%	0%	0%	0%	0%	0%
FC(F)(F)c1ccccc1-c1cc(-c2c[nH]nc2-c2ccccn2)ccn1 [GW679396]	13%	0%	0%	6%	0%	0%	22%	0%	13%	0%
Cl.Cl.Cl.N#Cc1ccc(CCNc2nccc(-c3cccc(CN4CCNCC4)c3)n2)cc1 [GSK2137462]	0%	0%	0%	0%	13%	0%	31%	34%	24%	0%
CCn1c(-c2ccccc2)nc2cnccc21 [SB-733416]	0%	1%	23%	28%	0%	8%	0%	22%	9%	9%
CS(=O)(=O)Cc1ccc(Nc2nccc(-c3c(-c4cccc(NC(=O)C5CCCCC5)c4)nn4ncccc34)n2)cc1 [GSK350559]	33%	13%	11%	12%	0%	17%	9%	24%	34%	40%
CSc1ccc(-c2nc3n(c2-c2ccncc2)CCC3)cc1 [SKF-105561]	62%	0%	20%	0%	35%	8%	70%	0%	30%	7%
CC[C@@H]1CO[C@H](C(=O)Nc2ccccc2)CN1c1cc(-c2ccc3c(N)n[nH]c3c2)nc(NC)n1 [GSK2376236]	31%	0%	2%	26%	16%	0%	7%	0%	0%	0%
